# Measured values: ChEMBL document CHEMBL4513216, “Probing the Open Global Health Chemical Diversity Library for Multistage-Active Starting Points for Next-Generation Antimalarials” (ACS Infect Dis, 2020)
# In all, about 65,000 compounds went through this assay and about 2,100 (3.2%) showed an effect of 50% or more. The median lay at about -52%. The list comes from a sample in which strong results are over-represented; it also holds similar structures and randomly drawn compounds.
# Test system: Plasmodium falciparum
# Assay: Screen against P. falciparum Asexual Blood Stage (ABS), at 5uM
# Type: functional, Dd2
# Conditions: tested at 5 uM
row,Compound,INHIBITION [%]
1,CS(=O)(=O)N1CCC2(CCN(C(=O)c3cccnc3)CC2)C1,-35.5
2,Cc1ccc(CN2CCC3(CCC3NC(=O)c3ccn(C)c3)CC2)s1 (centres undefined),55.9
3,CSC1=Nc2c(cnn2-c2ccc(C)cc2)C2=NCCCN12,53.5
4,COCC(=O)N1CCOC2(CCCN(c3cnccn3)C2)C1 (centres undefined),-88.3
5,CCOc1cc(Cl)c(CN2CCC3(CCCNC3=O)C2)cc1OC (centres undefined),-15.1
6,CCn1ccnc1CN1CCN(C(C)C(=O)NC2CCCCC2)CC1 (centres undefined),-83.4
7,C=Cn1ncc(CN2C[C@@H]3CCCN3C[C@@H]2Cc2ccccc2)c1C,25.8
8,CCOCc1nn(CC2CC2)c2c1CN(Cc1cccs1)CC2,-70.5
9,Cc1nc(C)c(S(=O)(=O)NC(=O)c2sccc2C)s1,-118
10,Cc1csc2c(N3CCC(NCCCc4ccncc4)CC3)ncnc12,64.6
11,CC(CNC(=O)c1cccnc1)Oc1ccc(F)cc1 (centres undefined),-61.4
12,c1cc(CNCC2CNc3ccnn3C2)cc(OC2CCCC2)n1 (centres undefined),-58.6
13,Cc1cccn2cc(CN3CCCC(c4noc(C5CC5)n4)C3)nc12 (centres undefined),54.6
14,CC(C)NC(=O)CCNC(=O)CCc1cc(Cl)cs1,-9.13
15,CC(=O)N1CCOC2(CCCN(C(=O)CCN3CCCCC3)C2)C1 (centres undefined),56
16,CNC(=O)[C@H]1C[C@H]2CN(C(=O)NC(C)C)C[C@@H]1O2,-50
17,CNC(=O)C1=NOC2(CCN(Cc3nccs3)C2)C1 (centres undefined),-90.7
18,CC(C)(C)c1csc(CCNC(=O)[C@H](c2ccccc2)n2cnnn2)n1,-92.7
19,Cc1cccc(C(=O)N2C[C@@H]3OCCN(CCN4CCCC4)[C@@H]3C2)n1,-112
20,CCOCc1nc2c(c(N(C)Cc3snnc3C)n1)CCNCC2,-48
21,COc1ccccc1C(C)N(C)Cc1nc2c(cnn2C)c(=O)[nH]1 (centres undefined),-62.4
22,CCOC(=O)c1nc(COc2ccc(CC(N)=O)cc2)no1,-26

row,Compound,INHIBITION [%]
1,Cn1ccnc1CN1C[C@@H](CN2CCC(CO)CC2)[C@@H](CO)C1,-1.49
2,COCCO[C@H]1CCN(Cc2ccoc2)[C@H]1Cc1cccnc1,-10.4
3,FC1(F)CCN(Cc2ccncc2)CC12CCN(c1cccnc1)C2 (centres undefined),19.1
4,Cc1nc(CN2C[C@@H](NS(=O)(=O)N(C)C)[C@H](C(C)C)C2)cs1,19.1
5,O=C(NCCN1CCCC1)C1(c2ccc(Cl)cc2)CCOCC1,63.7
6,O=C1CC(c2ccccc2)c2cnn(C3CCCC3)c2N1 (centres undefined),-173
7,Cc1nn(C)c(N2CCOCC2)c1CNCc1ccc(CO)c(F)c1,-77.5
8,Cc1cccc(C(C(=O)NCCn2cccc2)N(C)C)c1 (centres undefined),42.5
9,CC(C)c1n[nH]c(C(=O)Nc2cc[nH]n2)c1Br,-208
10,c1cnn(CCC2CCCCN2Cc2cnc(C3CCCCC3)nc2)c1 (centres undefined),-9.85
11,CNC(=O)c1cc2c(nc1NCC(C)C)CCN(c1ncccn1)CC2,-98.4
12,NCC(=O)N1CCC(c2cccc(Oc3ccccc3)n2)CC1,-20.5
13,CN(C)S(=O)(=O)N1CC[C@]2(O)CCN(CCc3cccc(F)c3)C[C@@H]2C1,53.4
14,CCCn1cc(-c2cc(-c3cc(CC)n[nH]3)c(C#N)c(N)n2)c(C)n1,-20.1
15,CCCc1ccc(S(=O)(=O)Nc2ccc(=O)n(C)c2)cc1,-53.7
16,CNc1nc(C(=O)N2CCN(c3ccc(Cl)c(Cl)c3)CC2)cs1,-3.09
17,C=Cc1ccc(CN2C(=O)C3(CCNCC3)Nc3ccccc32)cc1,87.7
18,Cc1cc(C)c2cc(CNCC3CCCO3)c3nn(C)c(=O)n3c2c1 (centres undefined),7.98
19,c1ccc(-c2nc(CN3CCCCC3Cn3cncn3)co2)cc1 (centres undefined),-87.1
20,Cc1c(Cc2ccccc2)c(O)nc2nc(N3CCOCC3)nn12,-56.2
21,COc1ccc(Cn2nnnc2SCC2CCCN(C)C2)cc1 (centres undefined),59.9
22,Cc1noc(C)c1CN1CC[C@H]2OCC[C@@H](C(=O)NCC3CC3)[C@H]2C1,-48.5

row,Compound,INHIBITION [%]
1,Cc1nc2c(c(NCCCN3CCOCC3)n1)CCN(C)C2,-73.4
2,Cc1cc(C)n(C2CN(CC(=O)N(C)Cc3cnn(C)c3)C2)n1,-98.1
3,CCCc1nc(N2CCCCCC2)c2c(n1)c(C)nn2CC,22.2
4,CS(=O)(=O)CCC(=O)Nc1nccn1Cc1ccccc1Cl,-70.9
5,Cc1cc(C(=O)NC2CCc3c(ccc(=O)n3CCN(C)C)C2)no1 (centres undefined),-24
6,c1cc(-c2cn3nccc3nc2C2CCCCC2)nc(N2CCCC2)n1,3.54
7,Cc1cc2c(cc1Cl)C=CC1(CCN(CC(=O)N3CCOCC3)CC1)O2,67.6
8,Cc1csc(Nc2cc(C3CN(C(C)C)C3)nc(C)n2)n1,-3.32
9,C[C@@H]1CN(C2(C(=O)N3CCSCC3)Cc3ccccc3C2)C[C@H](C)O1,-238
10,Cn1cc(N2CC3(CCN(CC4CC4)CC3)OCC2=O)cn1,-53.1
11,Cc1noc(-c2ccnc(Oc3ccccc3CN3CCCCC3)c2)n1,-36.8
12,O=C1CCC2(CCN(Cc3ccc(F)cc3Cl)CC2)CN1CCO,-54
13,O=S(=O)(c1cccs1)N1Cc2nc(CN3CCCC3)oc2C1,-84.5
14,Cc1cc(C)c2cc(CNCc3cccnc3)c3nn(C)c(=O)n3c2c1,31.5
15,Cc1cnc(CN(Cc2cccc(O)c2)CC2CC2)cn1,-23.7
16,O=C(NCC(O)COc1ccccc1)Nc1nncs1 (centres undefined),-50.2
17,COc1ccc(C(NCc2cccc(C#N)c2)C2CC2)cc1 (centres undefined),48.3
18,N#CC(NC(=O)CCCOc1cccnc1)c1ccc(F)cc1F (centres undefined),-69.7
19,COCCNC(=O)c1sccc1N(C)S(=O)(=O)c1ccc(Cl)cc1,-88.8
20,COc1ccc(-n2cccn2)c(CN2CCC(O)(CO)CC2)c1,-36
21,Cc1cc(-c2cnc(N3CCC(O)CC3)nc2C(C)C)on1,13.7
22,Cc1nc(C)n(CC2CCCN(CC(=O)Nc3cc(C)on3)C2)n1 (centres undefined),3.79

row,Compound,INHIBITION [%]
1,O=C(CC1CC1)N1CC[C@H]2[C@@H]1CCC(=O)N2c1cccnc1,-27.5
2,O=C(NCc1ccco1)[C@H]1CC[C@@H]2[C@@H](CCN2Cc2nccs2)O1,-11.2
3,c1ccc(CN2CCCn3nnc(Cn4cccc4)c3C2)nc1,-33.7
4,Fc1cc(Oc2ccc(C(F)(F)F)cn2)cc(F)c1CN1CCCC1,24.4
5,CN(C)CCOCC1CN(CCN(C)C)Cc2ccnn2C1 (centres undefined),-8.37
6,O=C(CN1C[C@@H]2CC[C@H]1CN(Cc1ccccn1)C2)NCc1cccs1,68.4
7,CN(C)C(=O)C1CCCN(C(=O)c2ccccc2-n2cc(CN)cn2)C1 (centres undefined),25.8
8,CC1(c2ccccc2)CCCN(Cc2cncn2C2CC2)C1 (centres undefined),67.2
9,CCc1nc(C)c(C(=O)NCCn2nc3ccccn3c2=O)s1,-71.9
10,Cn1cccc1CN1CCc2ncnc(-c3cccnc3)c2CC1,0.898
11,CNC(=O)C1CCC2(CCN(c3nncs3)CC2)CO1 (centres undefined),-79.1
12,Clc1cccc(N2CCC(NCc3ncc[nH]3)C2)c1 (centres undefined),66.6
13,O=C(c1cccc(Cl)c1)N1CCCn2c(CN3CCCCC3)nnc2C1,10.2
14,CN(C)CC(C)(O)CNC(=O)Nc1sc2ccccc2c1Cl (centres undefined),63.2
15,COc1cc2c(cc1CNCc1cccnc1-n1cccn1)OC(C)C2 (centres undefined),20.8
16,CCSCCC(=O)NC1CCN(C(C)c2ccccc2)CC1 (centres undefined),-58.8
17,Nc1ncc(-c2ccc(F)cc2)c(C2CCCNC2)n1 (centres undefined),50.3
18,COc1ccc(Oc2cccc(C#N)n2)cc1CN1CCCC1,-20.2
19,OC1(CN2CCN(c3cccc(C(F)(F)F)c3)CC2)CNCCOC1 (centres undefined),57
20,Cc1ccccc1C(C(=O)NCCSC(F)(F)F)N(C)C (centres undefined),46.1
21,COc1ccc2[nH]nc(CN3CCC(C(=O)N4CCCCC4)CC3)c2c1,13.7
22,CNC(=O)c1cccc(CNC(C)c2ccc(F)cc2N(C)C)c1 (centres undefined),-107

row,Compound,INHIBITION [%]
1,N#Cc1cn(C2CC2)c(=O)n(CC(O)c2ccccc2C(F)(F)F)c1=O (centres undefined),51
2,CCOC(=O)N1CCN(c2nc(NC3CC3)c3ccccc3n2)CC1,4.86
3,CCN(Cc1nc(COC)no1)C(=O)CCn1c(C)cc2ccccc21,10
4,CC(C)CNC(=O)c1cccc(CN2CCc3c(ncn3C)C2)c1,-103
5,Cc1cc(C)n(C2CN(Cc3ccccn3)C2)n1,-90.2
6,O=C1[C@H]2CN(c3ncccn3)C[C@H]2CN1CC1CC1,-51.9
7,CN(Cc1cccnc1)Cc1cncc2c1CCN(c1ccccn1)C2,-26.1
8,CCN(CCS(=O)(=O)c1ccc(Cl)cc1)Cc1ccc(OC)c(OC)c1,-18.6
9,CCS(=O)(=O)N1CCC(C(=O)NC(Cc2ccsc2)c2nccs2)CC1 (centres undefined),-83.8
10,C=C/C=c1\c(=C/C)oc2c(NCc3ccccc3)nc(C)nc12,3.94
11,Cc1ccc(C(CNCc2cccnc2)N2CCOCC2)s1 (centres undefined),-0.0343
12,Cc1nccc(-c2cccc(NCC(=O)N3CCCC(C)C3)c2)n1 (centres undefined),-103
13,O=S(=O)(Cc1ccccc1F)NCCCN1CCCCC1,19.9
14,COCCN1CCOCC2(CCCN(Cc3cccc(F)c3)C2)C1 (centres undefined),9.71
15,CCSc1cncc(N2CCC(NC(=O)C3CCCCC3)CC2)n1,-11.6
16,CC(C)c1cc(C2CCN(C(=O)Cn3nc4ccccc4n3)CC2)[nH]n1,-107
17,COc1ccccc1C(O)CNCc1c(C(C)C)nn(C)c1N(C)C (centres undefined),6.24
18,Cc1csc(CCCNC(C)CC(=O)Nc2cccc(C)c2C)n1 (centres undefined),50.9
19,CN(Cc1cnn(C)c1)C1CCCN(Cc2noc(C3CC3)n2)C1 (centres undefined),-39.7
20,COc1ccc2cc(CNCc3c(C)nn(C)c3N(C)C)ccc2c1,18.6
21,CCn1ncc2c(C(F)(F)F)cc(-c3ccn(C)n3)nc21,-88
